# Measured values: PubChem BioAssay AID1014 (NMMLSC, 2008)
# Activity calls are given as the source filed them. No stated cut-off is given here; in the data, active means inhibition of mean fluorescence above about 33%; inactive means the rest.
# Assay: blockers of bacterial quorum-sensing reporter fluorescence – flow cytometry, SAR analogs, SAR follow-up (AID 1014);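 further: Staphylococcus aureus RN6390 with RNAIII-GFP reporter stimulated by AIP; bacteria incubated with compound for 3 hours at 37 °C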
# Settings: at 20 µM, stronger effect = higher value; inhibition of percent positive cells: measured here: percent reporter-positive cells
Compound,inhibition of mean fluorescence,inhibition of percent positive cells
NC1=NC(=O)CC(C(=O)Nc2ccccc2)S1 (centres undefined),-19.2% (inactive),-0.6%
O=C(NCC(c1cccnc1)N1CCc2ccccc21)c1ccc(F)c(F)c1 (centres undefined),19.9% (inactive),-0.3%
Cc1ccc(C)c(Nc2c(F)c(F)c(F)c(F)c2C(=O)O)c1,2.3% (inactive),-1.9%
COc1ccc(NC(=O)C(c2cc3c(cc2[N+](=O)[O-])OCO3)N2CCCCC2)cc1 (centres undefined),-14.1% (inactive),-1.6%
CCN1CCN(C(C(=O)NC2CCCC2)c2cc3c(cc2[N+](=O)[O-])OCO3)CC1 (centres undefined),-8.6% (inactive),-0.6%
O=C(Nc1ccc2c(c1)OCO2)C(c1ccccc1)N1CCC2(CC1)OCCO2 (centres undefined),-2.7% (inactive),-0.2%
COc1ccc(C(=O)NCC(c2cccnc2)N2CCN(c3ccccc3F)CC2)cc1OC (centres undefined),-7.3% (inactive),-1.8%
O=C(NCCN1CCN(c2ccccc2)CC1)c1cccc(Cl)c1,-5.6% (inactive),0%
CC(=O)c1c(C)oc2ccc(O)cc12,-5.9% (inactive),-1.1%
COc1ccc(Nc2nc3c(S(=O)(=O)c4ccc(Br)cc4)nnn3c3ccccc23)cc1,2.8% (inactive),-0.8%
COc1cc(Nc2cc(C)nc3nc(C)nn23)c(C(=O)O)cc1OC,-11.6% (inactive),0.5%
O=C(Nc1ccc2c(c1)OCCO2)N1CCCC(CN2CCc3ccccc3C2)C1 (centres undefined),-1.4% (inactive),0.1%
Cc1ccc(N=C2NC(=O)CC(C(=O)Nc3cccc4ccccc34)S2)cc1 (centres undefined),-4.5% (inactive),-0.7%
Cc1cccc(OCC(=O)Nc2sc3c(c2C#N)CCCC3)c1C,28.1% (inactive),1.4%
CC(C)c1ccc(NC(=O)C(c2ccc3c(c2)OCO3)N2CCCCC2)cc1 (centres undefined),36.4% (active),-0.7%
Cc1nnc(N2CCC(C(=O)Nc3ccc4c(c3)OCCO4)CC2)c2nn(-c3ccccc3)c(C)c12,-7.3% (inactive),0%
O=C(NCC(c1cccnc1)N1CCc2ccccc21)c1cccc(F)c1 (centres undefined),6.5% (inactive),-2%
COc1ccc(N2CCN(C(CNC(=O)c3ccccc3F)c3cccnc3)CC2)cc1 (centres undefined),-65.6% (inactive),-1.1%
CC(=O)c1cc2c(O)c(O)ccc2o1,17.9% (inactive),-0.1%

Compound,inhibition of mean fluorescence,inhibition of percent positive cells
COc1ccc(OC)c(C(=O)c2coc3ccc(O)cc23)c1,-21.9% (inactive),0%
N#Cc1c(NC(=O)COc2ccccc2)sc2c1CCCC2,-5% (inactive),2.5%
O=CN1CCN(C(C(=O)NC2CCCC2)c2cc3c(cc2[N+](=O)[O-])OCO3)CC1 (centres undefined),-8.7% (inactive),-0.6%
O=C(Nc1ccc2c(c1)OCO2)C(c1ccccc1)N1CCC(Cc2ccccc2)CC1 (centres undefined),63% (active),4.2%
CC1CN(CCC(=O)Nc2ccc3c(c2)OCO3)CC(C)O1 (centres undefined),14% (inactive),-1.3%
O=C(NCC(c1cccnc1)N1CCOCC1)c1cccc(Cl)c1 (centres undefined),-6.2% (inactive),0.6%
CC(C)(C)c1ccc(S(=O)(=O)c2nnn3c2nc(Nc2ccccc2)c2ccccc23)cc1,-15.5% (inactive),-0.9%
CCOC(=O)C1CCN(C(C(=O)Nc2ccc3c(c2)OCO3)c2ccccc2)CC1 (centres undefined),-1% (inactive),-0.4%
CCOC(=O)c1c(COc2ccccc2)oc2ccc(O)cc12,-1.1% (inactive),-0.9%
COc1ccc(NC(=O)C(c2cc3c(cc2[N+](=O)[O-])OCO3)N2CCCC(C)C2)cc1 (centres undefined),29.6% (inactive),-0.9%
CCc1ccc(Nc2nc3c(S(=O)(=O)c4ccc(C)cc4)nnn3c3ccccc23)cc1,19.1% (inactive),-1.1%
O=C(NCC(c1cccnc1)N1CCN(c2ccc(F)cc2)CC1)c1ccccc1F (centres undefined),-2.2% (inactive),0.3%
CC1CCN(C(C(=O)Nc2ccc(C(C)C)cc2)c2ccc3c(c2)OCO3)CC1 (centres undefined),35% (active),-0.9%
CC1CCCN(C(C(=O)Nc2ccc3c(c2)OCO3)c2ccccc2)C1 (centres undefined),81.5% (active),81.9%
COc1c(F)c(F)c(C(=O)O)c(Nc2ccccc2C)c1F,9.6% (inactive),-0.2%
COc1ccc(Nc2nc3c(S(=O)(=O)c4ccc(F)cc4)nnn3c3ccccc23)cc1,-28.2% (inactive),-1.1%
O=C(NCC(c1cccnc1)N1CCc2ccccc21)c1cccc(Br)c1 (centres undefined),29.6% (inactive),0.1%
N#Cc1c(NC(=O)COC(=O)CN2C(=O)c3ccccc3C2=O)sc2c1CCCC2,-2.3% (inactive),-0.2%
